# From PubChem BioAssay AID493083 (Broad Institute, 2011)
# The whole screen tested about 2,400 compounds, of which about 95 (4%) were called active. Not shown: some 3% with an inconclusive outcome.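 The calls were made as follows: active = compounds lowering signal whose fitted AC50 is at most ten times the top tested dose; inconclusive = flat fit with moderate inhibition, or poor curve fit; inactive = the rest.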 Not all results are given here. Entries with a potency or affinity are not part of this list.
# Test: GFP reporter loss versus dox-driven RFP – NIH3T3 R4 cells, cherry-pick, set 3, dose response (AID 493083);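 also: 0% = neutral control wells and -100% = didemnin B positive control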
# Conditions: NIH3T3 R4 HSF-1 GFP reporter, heat shock, 48 h; series mostly up to 19.5 µM; activity change, negative = inhibition: at the top concentration
row,SMILES,"activity change, negative = inhibition"
1,NS(=O)(=O)c1ccc(CCNC(=O)c2ccc(C#CC3(O)CCCCC3)cc2)cc1,-11% (inactive)
2,COc1cccc(/C=N/NC(=O)c2cnccn2)c1,-11.7% (inactive)
3,CC1CCN(CC(=O)c2cccs2)CC1,-0.687% (inactive)
4,N/C(=N\OC(=O)Cc1ccccc1[N+](=O)[O-])c1cccnc1,-2.18% (inactive)
5,Cc1ccc(S(=O)(=O)c2ccc(Oc3ccccc3)cc2)cc1,6.62% (inactive)
6,COc1cc(NS(=O)(=O)c2ccc(C)cc2)c2ncccc2c1,152% (inactive)
7,O=C(Cc1ccc(O)cc1)NC1CCCCCC1,2.64% (inactive)
8,Fc1ccc(-c2nc3c(-c4ccc(Cl)cc4)cnn3cc2CCN2CCOCC2)cc1,6.99% (inactive)
9,COc1ccc(-n2cc([N+](=O)[O-])c(=O)c3ccc(Cl)cc32)cc1,-4.31% (inactive)
10,O=[N+]([O-])c1ccc(O)c(C=Nc2ccc3oc(Cc4ccc(Cl)cc4)nc3c2)c1,2.32% (inactive)
11,CC(=O)c1ccc(OCC(O)CN2CCN(Cc3ccc4c(c3)OCO4)CC2)cc1 (stereo unspecified),-11.3% (inactive)
12,COc1ccc(C(=O)NC(=S)NNC(=O)c2ccco2)cc1,-5.87% (inactive)
13,CNC(=S)N(CCc1c(C)[nH]c2ccc(C)cc12)Cc1cc(OC)c(OC)c(OC)c1,6.85% (inactive)
14,CC1CCC2(CC1)N=C(N)Nc1nc3ccccc3n12 (stereo unspecified),22.7% (inactive)
15,COc1ccc(C(=O)NNC(=O)c2ccccn2)cc1,1.89% (inactive)
16,COc1ccc(OC)c(-c2cc(C(=O)N/N=C/c3cc(OC)c(OC)cc3OC)c3ccccc3n2)c1,6.57% (inactive)
17,CC(C)Nc1nnc(Sc2ccc(Cl)cc2[N+](=O)[O-])s1,6.78% (inactive)
18,Cc1ccc2nc(CSc3nc(C)ccc3C#N)[nH]c2c1,5.73% (inactive)
19,CC(/C=C/c1ccc2c(c1)OCO2)=N/NC(=O)c1ccncc1,25.8% (inactive)

row,SMILES,"activity change, negative = inhibition"
1,COCCN(C(=S)Nc1c(C)cccc1C)C(C)c1cccnc1 (stereo unspecified),-2.92% (inactive)
2,COCCCn1c(-c2ccco2)nc2ccccc2c1=O,-0.204% (inactive)
3,N#Cc1c(N)n(-c2ccccc2N)c2nc3ccccc3nc12,-3.31% (inactive)
4,COc1ccccc1C(=O)NCC(=O)N/N=C/c1ccc2c(c1)OCO2,3.39% (inactive)
5,NS(=O)(=O)c1ccc(NC2=CC(=O)C(=O)c3ccccc32)cc1,-26% (inactive)
6,CN(Cc1nc(-c2ccccc2)no1)C(=O)c1ccc2c(c1)OCO2,2.75% (inactive)
7,COc1cccc(-c2c(NC(C)=O)n(C)c3ccccc3c2=O)c1,-3.87% (inactive)
8,COc1ccc(NC(=O)c2cc(CN3C(=O)c4ccccc4C3=O)ccc2OC)cn1,3.72% (inactive)
9,COc1ccc(/C=N/NC(=O)c2cc(-c3cccn3C)n[nH]2)cc1OC,1.97% (inactive)
10,C=CCn1c(CCCNC(=O)C(C)(C)C)nc2ccccc21,5.13% (inactive)
11,Cc1ccc(NC(=S)NC2CC3CCC(C2)N3Cc2ccco2)cc1C (stereo unspecified),2.77% (inactive)
12,COc1ccc(N2CCN(C(=O)c3ccc(NS(=O)(=O)c4ccccc4)cc3)CC2)cc1,21.2% (inactive)
13,COC(=O)c1cc2ccsc2n1Cc1nc(-c2ccc(Cl)cc2)oc1C,3.21% (inactive)
14,COc1ccccc1/C=C/CN1CCC(Oc2cc(C(=O)NC3CC3)ccc2OC)CC1,7.7% (inactive)
15,CC(NO)/C(=N\O)c1cccs1 (stereo unspecified),1.92% (inactive)
16,COC(=O)C1=C(C(=O)OC)[C@@H]2N(C)c3ccccc3[C@@]23C[C@@H](C(=O)OC)N(C(=O)CC(C)C)C3=N1,0.888% (inactive)
17,CCN1CCN(CCNC(=O)CCCCCn2c(=O)[nH]c3cc(C(=O)OC)ccc3c2=O)CC1,-7.53% (inactive)
18,O=C(COC(=O)c1ccccc1SCC(=O)N1CCCC1)NC1CCS(=O)(=O)C1 (stereo unspecified),1.73% (inactive)
19,Cc1ccc(S(=O)(=O)N2CCCC(C(=O)NCCc3ccc4c(c3)OCO4)C2)cc1 (stereo unspecified),13.8% (inactive)

row,SMILES,"activity change, negative = inhibition"
1,FC(F)Oc1ccc(NC(=S)NNc2ccnc3cc(Cl)ccc23)cc1,39.7% (inactive)
2,CCc1ccc(C(=O)Cn2ncc(Cl)c(Cl)c2=O)cc1,-74.6% (inactive)
3,Cc1ccc(-n2ncc(Br)c(Br)c2=O)cc1,-70.3% (inactive)
4,CCCCCn1c(SCC(=O)CC(=O)OCC)nc2cc(C(=O)N3CCC(C(N)=O)CC3)ccc2c1=O,-1.23% (inactive)
5,CC(=O)Nc1cc[n+](C(C)C(=O)c2ccccc2)cc1 (stereo unspecified),-10.5% (inactive)
6,COc1cccc(-n2ccnc2SCC(=O)Nc2ccccc2F)c1,9.89% (inactive)
7,O=C(CCc1ccccc1)Nc1cccc([N+](=O)[O-])c1,9.15% (inactive)
8,O=C(NN=C1CCCCCCCCCCC1)c1ccccc1F,4.34% (inactive)
9,COc1ccc(-n2nc(C(=O)NCC(=O)NCc3ccccc3OC)c3ccccc3c2=O)c(OC)c1,-1.43% (inactive)
10,O=C(NC1CCCCC1)C(c1ccco1)N(C(=O)c1csnn1)c1ccc(Cl)cc1 (stereo unspecified),0.074% (inactive)
11,CCC(C)NC(=O)C1(C)CCC(=O)N1Cc1ccccc1OC (stereo unspecified),-0.568% (inactive)
12,O=C(O)CSc1nc(-c2ccccc2)nc2c1oc1ccccc12,-7.46% (inactive)
13,CNC(=O)c1ccsc1NC(=O)c1ccc(Cl)s1,-0.254% (inactive)
14,Cc1ccc(OCC(=O)NCCNC(=O)c2ccco2)cc1C,-0.642% (inactive)
15,CCCCn1c(SCC(=O)NCc2ccco2)nc2c(sc3ccccc32)c1=O,-2.75% (inactive)
16,O=C(CCl)N1N=C(c2cccs2)CC1c1ccco1 (stereo unspecified),111% (inactive)
17,COc1ccc(C2=NN(S(C)(=O)=O)C(c3cccs3)C2)cc1OC (stereo unspecified),0.996% (inactive)
18,Cn1c(=O)c2ccccc2n(Cc2ccccc2Cl)c1=O,62.4% (inactive)
